From PubChem BioAssay
The source made the active and inactive calls.

What was measured:
[1] = tested on: Plasmodium falciparum Sir2 (PF13_0152, Sir2A); test: Plasmodium falciparum Sir2A binding compounds – biochemical, small-molecule microarray, 635 nm fluorescence, primary screen (AID 1098); conditions: fluorescence 635 nm, higher = more signal;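 further: score merges spot fluorescence intensity with its signal-to-noise ratio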
[2] = probe aDKK1 binding to arrayed compounds – biochemical, biotinylated probe, 635/667 nm fluorescence, primary screen (AID 1099); conditions: small-molecule microarray, higher = more signal;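 further: score merges 667nm spot fluorescence with signal to noise across triplicate slides; reference of the scale not given here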
[3] = probe aCHRDL2 binding to arrayed compounds – biochemical, biotinylated probe, 635/667 nm fluorescence, primary screen (AID 1100); conditions: small-molecule microarray, higher = more signal
[4] = change in splice reporter luminescence, either direction, cell-based, HEK293, spliceosome inhibition project, primary screen (AID 1101); conditions: HEK293 splicing luciferase reporter, 24 h, higher = more signal, called active from +8 up or from −8 down;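 further: HEK293 cells carrying a splicing-competent luciferase reporter gene; test concentration not given here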
[5] = target: Fibroblast growth factor 10 (Homo sapiens) (UniProt O15520); test: compounds binding fibroblast growth factor 10 – biochemical, small-molecule microarray, 635 nm fluorescence, primary screen (AID 1102); conditions: FGF10 binding, fluorescence 635 nm, higher = more signal
Sequence of Fibroblast growth factor 10 (Homo sapiens) (O15520 whole entry, looked up): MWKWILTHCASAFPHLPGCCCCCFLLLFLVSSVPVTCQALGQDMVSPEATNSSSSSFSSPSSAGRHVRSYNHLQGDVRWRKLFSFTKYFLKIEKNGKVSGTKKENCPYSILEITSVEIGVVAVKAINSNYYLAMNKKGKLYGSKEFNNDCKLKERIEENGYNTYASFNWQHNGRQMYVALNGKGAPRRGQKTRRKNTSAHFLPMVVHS

[6] = tested on: glycogen synthase kinase-3 (GSK3A per assay name; protocol says GSK3B); test: compounds binding glycogen synthase kinase-3 – biochemical, small-molecule microarray, 635 nm fluorescence, GSK3A, primary screen (AID 1103); conditions: fluorescence 635 nm, higher = more signal; further: the record names both GSK3A and GSK3B
[7] = target: Epidermal growth factor receptor (Homo sapiens) (UniProt P00533); test: compounds binding epidermal growth factor receptor – biochemical, small-molecule microarray, 635 nm fluorescence, primary screen (AID 1104); conditions: EGFR binding, higher = more signal;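 further: score merges 667 nm emission intensity with spot signal to noise over triplicate slides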
Sequence of Epidermal growth factor receptor (Homo sapiens) (P00533 whole entry, looked up): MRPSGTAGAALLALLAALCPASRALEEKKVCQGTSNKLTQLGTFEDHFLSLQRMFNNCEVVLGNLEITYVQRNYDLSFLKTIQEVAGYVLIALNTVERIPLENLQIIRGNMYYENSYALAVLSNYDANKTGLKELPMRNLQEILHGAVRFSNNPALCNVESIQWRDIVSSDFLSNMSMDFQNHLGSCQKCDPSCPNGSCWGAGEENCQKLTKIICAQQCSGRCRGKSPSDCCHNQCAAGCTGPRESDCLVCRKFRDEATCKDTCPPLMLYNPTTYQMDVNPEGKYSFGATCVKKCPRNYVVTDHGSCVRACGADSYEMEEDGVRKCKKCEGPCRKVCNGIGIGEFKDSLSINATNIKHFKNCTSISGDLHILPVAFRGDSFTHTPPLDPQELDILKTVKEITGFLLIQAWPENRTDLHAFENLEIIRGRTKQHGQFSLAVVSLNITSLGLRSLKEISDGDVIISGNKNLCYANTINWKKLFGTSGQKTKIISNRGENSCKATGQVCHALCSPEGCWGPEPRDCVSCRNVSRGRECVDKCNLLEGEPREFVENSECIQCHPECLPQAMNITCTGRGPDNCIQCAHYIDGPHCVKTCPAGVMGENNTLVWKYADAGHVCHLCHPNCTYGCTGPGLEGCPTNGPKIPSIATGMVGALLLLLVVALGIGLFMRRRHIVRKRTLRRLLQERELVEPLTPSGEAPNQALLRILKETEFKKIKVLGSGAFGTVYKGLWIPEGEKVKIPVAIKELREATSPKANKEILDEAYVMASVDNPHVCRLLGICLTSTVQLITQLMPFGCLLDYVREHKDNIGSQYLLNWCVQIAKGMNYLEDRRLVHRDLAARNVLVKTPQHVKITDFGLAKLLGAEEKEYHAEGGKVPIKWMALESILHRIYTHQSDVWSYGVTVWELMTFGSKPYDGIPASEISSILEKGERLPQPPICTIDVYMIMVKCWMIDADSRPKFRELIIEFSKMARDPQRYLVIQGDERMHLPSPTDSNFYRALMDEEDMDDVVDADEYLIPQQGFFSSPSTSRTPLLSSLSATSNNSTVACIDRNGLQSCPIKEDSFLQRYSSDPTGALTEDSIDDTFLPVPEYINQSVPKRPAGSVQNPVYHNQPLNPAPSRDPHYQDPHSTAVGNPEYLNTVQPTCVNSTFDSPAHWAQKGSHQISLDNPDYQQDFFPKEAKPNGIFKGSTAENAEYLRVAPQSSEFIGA

[8] = target: Follistatin-related protein 3 (Homo sapiens) (UniProt O95633); test: compounds binding follistatin-related protein 3 – biochemical, small-molecule microarray, 635 nm fluorescence, primary screen (AID 1105); conditions: FSTL3 binding, higher = more signal;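 further: score merges emission near 667 nm and signal to noise per printed spot across three slides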
Sequence of Follistatin-related protein 3 (Homo sapiens) (O95633 whole entry, looked up): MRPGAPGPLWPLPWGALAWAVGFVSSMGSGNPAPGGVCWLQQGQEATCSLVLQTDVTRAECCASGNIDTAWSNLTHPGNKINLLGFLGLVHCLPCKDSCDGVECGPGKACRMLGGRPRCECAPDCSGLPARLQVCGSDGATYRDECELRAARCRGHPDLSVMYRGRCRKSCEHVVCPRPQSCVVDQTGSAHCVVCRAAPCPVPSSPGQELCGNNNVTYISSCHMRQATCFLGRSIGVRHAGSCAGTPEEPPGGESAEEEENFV

[9] = target: Dickkopf-related protein 1 (Homo sapiens) (UniProt O94907); test: small molecules binding DKK1 protein – biochemical, small-molecule microarray, 635 nm fluorescence scan, primary screen (AID 1106); conditions: higher = more signal;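 further: score merges emission near 667 nm with signal to noise over three replicate slides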
Sequence of Dickkopf-related protein 1 (Homo sapiens) (O94907 whole entry, looked up): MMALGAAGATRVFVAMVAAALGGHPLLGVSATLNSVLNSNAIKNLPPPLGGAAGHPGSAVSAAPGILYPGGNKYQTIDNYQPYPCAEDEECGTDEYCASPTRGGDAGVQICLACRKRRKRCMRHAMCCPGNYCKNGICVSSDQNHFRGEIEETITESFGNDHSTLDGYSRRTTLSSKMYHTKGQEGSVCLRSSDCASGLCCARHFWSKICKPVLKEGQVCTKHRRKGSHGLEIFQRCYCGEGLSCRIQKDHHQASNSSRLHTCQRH

[10] = tested on: Inhibin beta A chain (activin A); test: small molecules binding activin A – biochemical, small-molecule microarray, 635 nm fluorescence scan, primary screen (AID 1107); conditions: INHBA, higher = more signal;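 further: mouse activin A protein probed at 4.33 µg/mL on printed slides; score merges bound-protein fluorescence near 667 nm with spot signal-to-noise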

Compound | composite z-score [1] | composite z-score [2] | composite z-score [3] | z-score [4] | composite z-score [5] | composite z-score [6] | composite z-score [7] | composite z-score [8] | composite z-score [9] | composite z-score [10]
C=CC[C@@]1(C(=O)N2CCOCC2)N=C(c2ccc(OCCCO)cc2)O[C@@H]1c1ccccc1N=[N+]=[N-] | 0.904 | 1.01 | 1.08 | -2.33 (inactive) | 1.31 | 0.951 | 0.279 | 0.606 | 0.174 | 1.16
CCCC[C@H]1OB(O)C[C@H]2C1=C(C)C[C@H]1C(=O)N(Cc3ccccc3)C(=O)[C@H]12 | 0.148 | -0.109 | -0.665 | 0.0984 (inactive) | 1.13 | 0.507 | 0.244 | 1.25 | 0.999 | 0.181
CN1C(=O)C2C=CC(C(O)c3ccccn3)N(Nc3ccccc3)C2C1=O (stereo not given) | 0.427 | 0.257 | 0.276 | 0.782 (inactive) | 0.3 | 0.422 | 0.389 | 0.157 | -0.0961 | 1.05
CC(C)c1ccc(NN2C(C(O)c3ccc(N(C)C)cc3)C=CC3C(=O)N(c4ccccc4)C(=O)C32)cc1 (stereo not given) | 1.24 | 0.64 | 0.947 | -0.132 (inactive) | 0.782 | 0.267 | 0.0151 | 1.25 | 0.469 | 0.898
CN(C)CCCNC(=O)[C@@]1(Cc2ccccc2I)c2ccccc2C(=O)N(Cc2ccccc2C(F)(F)F)[C@H]1c1ccc(CO)cc1 | 0.278 | 0.234 | 0.86 | -1.55 (inactive) | -0.75 | 0.391 | -1.62 | -1.34 | -1.33 | 0.094
C=CCOC(=O)[C@@H]1[C@H]2C(=O)O[C@H](c3ccccc3)[C@H](c3ccccc3)N2[C@H](c2ccc(OCCOC(=O)[C@@H]3C[C@@H]4C(=O)NCC(=O)N4[C@@H]3c3cccc(OCCO)c3)cc2)[C@@]12C(=O)Nc1ccc(I)cc12 | 1.05 | 0.0651 | -0.162 | -0.798 (inactive) | 1.29 | 1.16 | 1.12 | 1.1 | 0.866 | 0.884
O=C1C[C@@](C(=O)NC2CC2)(c2ccc([N+](=O)[O-])cc2)[C@@H](c2ccc(CO)cc2)N1CC12CC3CC(CC(C3)C1)C2 | 1.3 | -0.0801 | 0.782 | -1.42 (inactive) | 0.474 | 0.612 | 0.1 | 0.925 | 0.253 | 0.571
COc1ccc(C(=O)Nc2cccc(CN3C(=O)[C@@]4(O[C@@H](CCn5cc(CCO)nn5)[C@H]([Si](C)(C)c5ccc(OC)cc5)[C@H]4C)c4ccccc43)c2)cc1 | 0.758 | -0.111 | 0.124 | -1.16 (inactive) | 0.997 | 1.17 | 0.558 | 1.38 | 0.851 | 1.4
COc1ccc([Si](C)(C)[C@@H]2[C@@H](CCn3cc([C@H](O)c4ccccc4)nn3)O[C@]3(C(=O)N(Cc4cccc(N5CCOC5=O)c4)c4ccccc43)[C@H]2C)cc1 | -1.35 | -0.231 | 0.658 | 1.7 (inactive) | -1.02 | -1.01 | -0.901 | -0.995 | -1.13 | -0.495
CCOC(=O)C[C@H]1[C@H](OC(=O)c2ccc(-c3ccccc3)cc2)[C@@H](NC(=O)c2ccc3ccccc3c2)c2cc(OCCCO)ccc2N1C(=O)Cc1ccc(OC)cc1 | -0.517 | -0.0669 | -0.269 | -0.334 (inactive) | -0.383 | 0.247 | -0.245 | 0.368 | -0.416 | 0.487
CCCN1C(=O)[C@]2(COC(c3ccc(OCCCO)cc3)=N2)Cc2ccccc21 | 1.08 | 1.09 | 1.1 | 0.409 (inactive) | 0.736 | 1 | -0.542 | 0.378 | 0.0779 | 0.854
C=CCC(OC(C)=O)[C@@H]1[C@@H](N(Cc2ccc(-c3ccccc3)cc2)C(=O)Cc2ccc(OC)cc2)c2cc(OCCCO)ccc2N1C(=O)c1ccc2ccccc2n1 (stereo not given in full) | -0.245 | -0.106 | 0.027 | -1.33 (inactive) | -0.19 | -0.494 | 0.24 | -0.0321 | 0.37 | 1.48
CN1C(=O)C2C(C1=O)C1C=C(CCCO)C2C(c2cccs2)N1C (stereo not given) | 1.78 | -0.722 | -0.681 | -0.0035 (inactive) | 0.248 | -0.76 | -0.106 | -0.473 | -0.559 | 0.561
O=C1N(CCS(=O)(=O)c2ccccc2)Cc2ccccc2C[C@]12N=C(c1ccc(OCCCO)cc1)O[C@@H]2c1ccccc1 | 1.24 | 0.467 | 0.655 | -1.46 (inactive) | 1.4 | 1.3 | 0.477 | 1.18 | 0.784 | 1.4
C=CC[C@@H](OC(=O)Nc1ccc(OC)cc1)c1ccc(O)c2ccccc12 | 1.43 | -0.0942 | -0.0826 | -0.806 (inactive) | 1.2 | 1.28 | 1.06 | 1.4 | 1.23 | 1.07
[N-]=[N+]=Nc1ccccc1C[C@]1(C(=O)NCCN2CCOCC2)N=C(c2ccc(OCCCO)cc2)O[C@H]1c1ccccc1 | 1.09 | 0.641 | 0.273 | 0.183 (inactive) | 0.484 | 1.31 | -0.117 | -0.391 | -0.019 | -0.16

Compound | composite z-score [1] | composite z-score [2] | composite z-score [3] | z-score [4] | composite z-score [5] | composite z-score [6] | composite z-score [7] | composite z-score [8] | composite z-score [9] | composite z-score [10]
C=CCOC(=O)[C@H]1[C@@H]2C(=O)O[C@@H](c3ccccc3)[C@@H](c3ccccc3)N2[C@@H](c2ccc(OCCOC(=O)[C@@H]3C[C@@H]4C(=O)N5CCC[C@H]5C(=O)N4[C@@H]3c3ccc(O)cc3)cc2)[C@]12C(=O)Nc1ccccc12 | 1.53 | -0.294 | 0.0807 | 0.109 (inactive) | 0.629 | 1.28 | 0.586 | 1.21 | 1.45 | -0.23
CS(=O)(=O)CCOC(=O)C1=CC(c2ccc(CO)cc2)=CC(C2CC2)N(Cc2cc3c(cc2Br)OCO3)C=C1C(=O)OCCS(C)(=O)=O (stereo not given) | 0.848 | 0.296 | 0.351 | 0.883 (inactive) | 1.08 | 1.18 | 0.425 | 0.932 | 0.391 | 0.701
O=C1C2C=CC(C(O)c3ccc(-c4ccccc4)s3)N(n3cnnc3)C2C(=O)N1Cc1ccccc1 (stereo not given) | 0.633 | 0.0447 | 0.746 | -0.36 (inactive) | 0.0262 | -0.751 | -0.486 | -0.435 | -0.539 | 0.631
CCCCC=C[C@@H](NC(=O)c1cccs1)c1ccccc1 | -0.15 | -0.0451 | 0.359 | -3.77 (inactive) | 0.44 | 0.476 | -0.273 | -0.171 | 0.13 | 0.764
O=C1O[C@@H](c2ccccc2)[C@@H](c2ccccc2)N2[C@@H](c3ccc(OCCO)cc3)[C@]3(C(=O)Nc4ccc(C#CC5=CCCCC5)cc43)[C@@H](C(=O)O)[C@H]12 | 0.87 | 0.82 | 0.431 | 0.618 (inactive) | 0.43 | 0.661 | 0.257 | 0.636 | 0.581 | 0.784
CCOC(=O)C1=CC[C@@H](c2ccccc2)N(S(=O)(=O)c2ccc(C)cc2)[C@H]1C(=O)OCC | -0.0664 | 0.955 | 1.02 | -0.287 (inactive) | 0.605 | 1.13 | 0.117 | 0.533 | -0.249 | 1.04
O=C1O[C@H](c2ccccc2)[C@H](c2ccccc2)N2[C@H]1[C@@H](C(=O)NC[C@H](O)c1ccccc1)[C@]1(C(=O)Nc3ccc(C#CCCO)cc31)[C@H]2c1ccc(O)cc1 | -0.229 | -0.145 | 0.0258 | -0.551 (inactive) | -0.716 | -1.28 | -0.286 | -1.17 | -0.523 | 0.644
C=C(COC)C(=O)CC[C@H](OC(C)=O)c1cccc(OCCO)c1 | -0.443 | -0.305 | -0.0122 | -0.637 (inactive) | 1.06 | 0.121 | -0.92 | -0.249 | -0.118 | 0.35
CS(=O)(=O)CCOC(=O)C1=CC(CCCO)=CC(c2cccs2)N(Cc2cc3c(cc2Br)OCO3)C=C1C(=O)OCCS(C)(=O)=O (stereo not given) | 0.727 | -0.0606 | 0.15 | 0.576 (inactive) | 1.04 | 1.25 | 0.259 | 1.22 | 0.238 | 1.2
CCCCCN1CC=CC23O[C@@H]4C=CCOC(=O)[C@@H]4[C@H]2C(=O)N(CCCO)[C@@H]3C1=O (stereo not given in full) | 1.63 | -0.263 | 0.359 | -1.76 (inactive) | -0.519 | 0.462 | -0.681 | -0.264 | -0.49 | 0.908
COC(=O)C(CC#Cc1ccc2c(c1)[C@]1(C(=O)N2)[C@H](c2ccc(OCCO)cc2)N2[C@H](c3ccccc3)[C@H](c3ccccc3)OC(=O)[C@H]2[C@@H]1C(=O)NC[C@H](O)c1ccccc1)C(=O)OC | 1.62 | 0.392 | 0.473 | 0.348 (inactive) | 0.826 | 0.801 | 0.0713 | 0.617 | 0.271 | 0.39
CC(C)NC(=O)[C@@]1(Cc2ccccc2I)c2ccccc2C(=O)N(Cc2ccccc2)[C@H]1c1ccc(CO)cc1 | 1.45 | 0.461 | 0.715 | -0.227 (inactive) | 0.954 | 1.28 | 0.136 | 1.09 | 0.0622 | 0.315
CO[C@H]1O[C@H](CO)[C@@H](OC(=O)Nc2ccc3c(c2)OCO3)[C@H](OC(=O)Nc2ccccc2)[C@H]1OC(=O)Nc1ccccc1 | 1.48 | 0.132 | 0.398 | 1.89 (inactive) | 0.892 | 1.29 | -0.0701 | 0.848 | 0.295 | 0.395
NCCCCCCNC(=O)[C@H]1C[C@H]2C(=O)NCC(=O)N2[C@H]1c1cccc(OCCO)c1 | 1.56 | 0.0447 | 0.161 | -0.283 (inactive) | 0.641 | 1.1 | 0.544 | 0.563 | 0.978 | -0.0745
CC(C)Cc1ccc(CN2CC[C@@H](NS(=O)(=O)c3ccccc3)C2)cc1 | -0.265 | -0.367 | -0.747 | 3.53 (inactive) | -0.0725 | -0.375 | -0.608 | 0.0789 | 0.292 | 0.298
